The list is not random: actives were taken first. Their share in the collection is about 4.9%.
TIM10 inh – growth inhibitors of isogenic TIM10 control yeast, primary screen, counter-screen for tim10-1 yeast inhibitor project, luminescence, uHTS | S. cerevisiae TIM10 strain growth, BacTiter-Glo luminescence, 24 h | inhibition, % at 10 µM | actives 1.4% (n = 330,000);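 active means inhibition of 40% or more at the single tested concentration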;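 further: wild-type TIM10 isogenic control strain grown at permissive 25 °C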
tim23-1 inh – growth inhibitors of tim23-1 mutant yeast, primary screen, luminescence, uHTS. S. cerevisiae tim23-1 growth, BacTiter-Glo luminescence, 24 h. AID 463212, 2010. inhibition, % at 20 µM. actives 1.3% (n = 330,000);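 active means growth inhibition of the mutant yeast at or above 50%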;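 further: temperature-sensitive mutant grown at 25 °C; plate controls were DMSO-treated mutant yeast for no effect and medium wells lacking yeast for full effect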
SKKanGAS inh – S. pyogenes SKKanGAS growth inhibitors in kanamycin, primary screen, streptokinase expression inhibitor project, SKKanGAS strain, BacTiter-Glo luminescence | 6 h | actives 1.3% (n = 300,000) | inhibition, % at 7.5 µM;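 active means mean replicate score, as percent of positive control median, at least 50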;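 further: strain carries kanamycin resistance gene driven by streptokinase promoter and grows in 40 µg/ml kanamycin; loss of luminescence reflects streptokinase promoter inhibition or plain growth inhibition; 0% = median of DMSO wells and 100% = positive control at its reference dose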
tim10-1 inh – growth inhibitors of tim10-1 mutant yeast, primary screen, luminescence, uHTS; S. cerevisiae tim10-1 ts strain growth, BacTiter-Glo, 24 h; inhibition, % at 20 µM; actives 2.2% (n = 330,000); AID 463190, 2010;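 active means inhibition of at least 40%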;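 further: mutant grown at 25 °C; 0% = DMSO wells with yeast and 100% = wells holding no yeast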
NALP3 yeast inh – NALP3 inflammasome inhibitors in reconstituted yeast, primary screen, luminescence, uHTS; Yeast reconstituted NLRP3/ASC/caspase-1, beta-gal luminescence, 24 h; inhibition, % at 10 µM; actives 0.39% (n = 330,000); AID 2825, 2010;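 active means inhibition of 50% or more; inactive means inhibition below 50%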;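 further: plate controls were induced DMSO wells for no effect and uninduced yeast grown without galactose for full effect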
NALP1 inh – NALP1 inflammasome inhibitors in reconstituted yeast, colorimetric, S. cerevisiae, triplicate retest; S. cerevisiae NALP1/ASC/caspase-1 growth, X-gal OD620, 72 h; inhibition, % at 10 µM; actives 0.61% (n = 280,000); in the data active means inhibition mostly above about 24%, no sharp cut-off; inactive means mostly below about 32%
Numbers without * were called inactive; / = no result given.

SMILES	TIM10 inh	tim23-1 inh	SKKanGAS inh	tim10-1 inh	NALP3 yeast inh	NALP1 inh
C1CCC(C(CC2CCCCN2)C2CCCCC2)CC1 (stereo unspecified)	22	-5	14	3	48	71*
COc1ccc(OCc2cc(C(=O)N3CCN(CC4CC4)CC3)no2)c(Cl)c1	5	23	0	-11	18	28*
Oc1ccccc1-c1n[nH]c(=S)n1Cc1ccccc1	16	4	-3	5	8	-2
C=CCn1c(SCC(=O)c2c(N)n(C)c(=O)n(C)c2=O)nnc1-c1ccccc1F	1	3	3	6	-4	37*
O=C(Nc1ccc(Cl)cc1)N[C@@H]1c2c(ccc3ccccc23)OC[C@@H]1CO	11	-10	60*	-2	9	18
CC(C)(C)N/N=C1\CC(c2ccccc2)Oc2ccccc21 (stereo unspecified)	8	7	73*	9	-4	22
CCn1c(SCC(=O)N2CCCC(C)C2)nnc1-c1ccc(S(=O)(=O)N2CCN(C)CC2)cc1 (stereo unspecified)	2	-2	-8	7	-14	35*
O=C(N/N=C/c1cc([N+](=O)[O-])ccc1O)c1cccc2cc[nH]c12	4	-18	89*	-2	17	5
NCCS(=O)(=O)NC1CCCCC1	-6	5	66*	-15	36	-10
NC(=O)CCCn1c(C(=O)c2cc(Cl)c(N)c(Cl)c2)c2ccc([N+](=O)[O-])cc2[n+]1[O-]	16	18	69*	22	6	/
COC(=O)c1c(N2C(=O)CC(Sc3ccccc3C(=O)O)C2=O)sc(C)c1C (stereo unspecified)	23	28	3	32	1	22*
Cn1c(O)c(N=Nc2ccccc2)c2ccccc21	20	25	4	29	36	22
CCC1(C)CC(c2nc(-c3ccc(OC)cc3)cs2)CCS1 (stereo unspecified)	-3	21	17	12	-39	-6
c1ccc(-n2cc(CNCCc3cscn3)c(-c3ccc4c(c3)OCO4)n2)cc1	19	19	8	21	19	32*
COCCCC1CCN(C(=O)C2CCC(=O)N(CC3CCCCC3)C2)CC1 (stereo unspecified)	11	13	-1	22	-1	7
CN(C)CCCN(C(=O)c1ccc(S(=O)(=O)N2CCOCC2)cc1)c1nc2ccc(F)cc2s1	12	10	-3	21	11	23
O=C(N/N=C/C=C/c1ccco1)c1ccncc1	11	-1	-7	-16	15	11
Cn1c2ccccc2c(=O)c2ccc(-c3ccc4c(c3)OCO4)cc21	4	5	21	2	27	40
Cc1ccccc1NS(=O)(=O)c1ccc(C)c(C(=O)N2CCOCC2)c1	-2	-6	52*	3	3	8
Cc1ccc(/C=C/C(=O)c2ccccc(=O)c2O)cc1C	/	/	97*	/	/	19
O=C(Nc1nnc(-c2ccc3c(c2)CCCC3)o1)c1c(F)cccc1F	10	37	95*	13	-3	16
Cc1ccc(NC(=S)NC(=O)c2ccc(F)cc2)cc1S(=O)(=O)Nc1cccc(Cl)c1	-28	-34	70*	12	4	28
O=C(/C=C/c1cn(-c2ccccc2)nc1-c1cccc(Cl)c1)N1CCN(c2ccccn2)CC1	35	10	40	32	3	3
CC(C)=CCc1c(-c2ccc(O)cc2O)oc2cc3c(c(O)c2c1=O)C=CC(C)(C)O3	17	35	107*	3	18	/
O=C(Cn1c2ccc(F)cc2c2nc3n(c(=O)c21)CCS3)Nc1ccccc1C(F)(F)F	7	1	3	36	5	8
SMILES	TIM10 inh	tim23-1 inh	SKKanGAS inh	tim10-1 inh	NALP3 yeast inh	NALP1 inh
Cc1cccc(Cc2cnc(NC(=O)C3=NCCN3)s2)c1	-4	-6	3	21	-5	14
CCOc1cc(CNC2CCCC2)cc(Cl)c1OCc1ccc(F)cc1	19	7	-12	10	40	97*
Cc1ccccc1OCC(=O)NCC(c1cccs1)N1CCOCC1 (stereo unspecified)	-1	13	-10	-3	11	/
O=C(Nc1cccc(C(=O)O)c1)/C(=C\c1ccccc1Cl)NC(=O)c1ccco1	0	-1	-9	-1	14	3
CCN1C(=O)[C@H]2[C@@H](c3ccc(-c4ccc(Cl)c(Cl)c4)c(OC)c3)N[C@@](Cc3ccccc3)(C(=O)OC)[C@H]2C1=O	-3	-2	14	5	10	/
Cc1cc(C)n(CC(=O)NC2C(=O)N3C(C(=O)O)=C(CSc4nnc(C)s4)CSC23)n1 (stereo unspecified)	12	14	/	-2	27	-5
CON(C)C(=O)C[C@@H]1C[C@H](OC(=O)c2ccc([N+](=O)[O-])cc2)CN1C(=O)OC(C)(C)C	4	8	/	4	11	/
O=c1[nH]c(C2CCCN(S(=O)(=O)c3ccc(F)cc3)C2)nc2c1nnn2Cc1ccc(F)cc1 (stereo unspecified)	-25	-14	10	-13	4	4
CCOC(=O)c1c(N)nn(C(=O)C(C)C)c1-c1ccccc1	19	12	-6	6	2	38*
CC(C)c1ccc(NC2CCCN(C(=O)c3ccc(N4CCOCC4)cc3)C2)cc1 (stereo unspecified)	28	41	-2	32	10	9
COc1ccc(-c2ccc([C@H]3[C@@H]4C=CCC[C@@]4(C)C(=O)N3Cc3ccccc3)c(F)c2)cc1OC	6	-3	52*	2	9	16
c1ccc(C2C/C(=N\N3CCOCC3)c3ccccc3O2)cc1 (stereo unspecified)	-4	2	6	25	-27	29
CC(=O)Nc1ccc(S(=O)(=O)N2CCN(Cc3cccs3)CC2)cc1	19	17	1	8	0	26*
O=C(COC(=O)CNC(=O)c1ccc(Cl)cc1)Nc1ccc(Cl)cn1	-5	-8	/	-10	13	/
Clc1ccc(-c2csc(N3CCc4ccccc4C3)n2)cc1	12	11	56*	15	11	-10
COc1cccc(CNC(=O)Cn2nc(C)c([N+](=O)[O-])c2C)c1	-8	16	-3	10	0	9
CN(C)c1ccc(O)c2c1CC1CC3[C@@H](N(C)C)C(=O)C(C(N)=O)=C(O)[C@]3(O)C(=O)C1=C2O (stereo partly specified)	5	4	106*	13	20	136
CCc1nc2cc(C)nn2c2nc3ccccc3n12	10	17	-3	6	-2	3
COc1ccc(/C=C/C(=O)NC(=S)NNC(=O)c2cccs2)cc1OC	5	-7	73*	2	8	/
Cc1ccc(C(=O)Nc2nc3ccccc3[nH]2)cc1	4	9	/	-20	29	7
COc1ccc(Br)c(C(=O)OCC(=O)NC2CCCCCC2)c1	8	43	/	11	34	/

Screens deposited in PubChem by several laboratories.
